High-throughput results deposited in PubChem BioAssay by several laboratories.
Only some compounds are listed: those with a hit (about 2.1% of all), similar ones and a draw of the others.
KKLEB tox: reduces viability of KKLEB cystic fibrosis airway cells; hit rate 0.36% among 360,000; KKLEB CF airway cells viability, ATPlite luminescence, overnight; active compounds read low; cells stimulated with P. aeruginosa culture filtrate; activity change (cytotoxicity), % at 5 µM; AID 602141;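 active = corrected activity change at or below -50% at 5 µM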
HIF-2a block: HIF-2a inhibition; hit rate 0.72% among 360,000; 786-0 RCC cells HIF-2a reporter, luciferase luminescence, overnight; AID 624352; inhibition, % at 18.8 µM;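 active = inhibition of the luminescence signal of 40% or more relative to plate controls, in a single-dose primary screen at 18.75 µM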
EWS-Fli block: inhibitors of EWS/Fli oncoprotein transcriptional activity | A673 NR0B1-luciferase reporter, viability-normalised | inhibition, % at 12.6 µM | hit rate 0.67% among 350,000;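 active = mean inhibition of at least 50% after viability correction, with every replicate also passing that limit; inconclusive = mean reaches 50% but only one of two replicates passes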;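 note: firefly luciferase signal divided by Alamar Blue viability fluorescence both relative to DMSO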
PAX8 inh HTS: inhibitors of PAX8 transcriptional activity in RMG-I cells | hit rate 1.2% among 360,000 | inhibition, % at 12.6 µM | RMG-I TPO-luciferase reporter, SteadyGlo, 24 h;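 active = mean replicate inhibition at least 60% with every replicate also reaching 60%; inconclusive = only one of the two criteria is met; inactive = mean below 60% and not all replicates reaching 60%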;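 note: luciferase light reporting Pax8 driven TPO promoter activity; plate controls were median of neutral control wells for no effect and mitoxantrone controls for full effect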
CF NFkB inh: cystic fibrosis NF-kB activation inhibition; KKLEB NF-kB-GFP reporter, PAF-induced, GFP fluorescence overnight; AID 588850; inhibition, % at 5 µM; hit rate 0.86% among 360,000;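 active = at least 50% inhibition at 5 µM, scaled per plate between neutral and stimulator controls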;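 note: PAF is a Pseudomonas aeruginosa culture filtrate used as stimulus; plate controls were PAF-stimulated DMSO wells for no effect and unstimulated DMSO wells for full effect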
An asterisk follows results filed as active; ? = inconclusive; · = not tested or not shown.

SMILES | KKLEB tox | HIF-2a block | EWS-Fli block | PAX8 inh HTS | CF NFkB inh
Cc1ccc(S(=O)(=O)Nc2ccc3c(c2)C(=O)N([C@@H](C)CO)C[C@H](C)[C@@H](CN(C)C(=O)NC2CCCCC2)OCCCC[C@H](C)O3)cc1 | · | · | 11 | 36 | ·
COc1ccc2c3c([nH]c2c1)[C@H](CO)N(C(=O)c1ccccc1)CC31CCN(C(=O)NC(C)C)CC1 | · | · | 3 | · | ·
C[C@@H]1CCCCO[C@@H](CN(C)C(=O)Nc2cccc3ccccc23)[C@H](C)CN([C@H](C)CO)C(=O)c2cc(NS(=O)(=O)c3ccc(Cl)cc3)ccc2O1 | · | · | 8 | 94* | ·
CCCCCc1c(-c2ccccc2OC)ncn1CCc1ccccc1OC | · | -46 | 43 | 99* | ·
CC1=C(SCc2ccccc2)C(=O)c2ccccc2C1=O | -44 | 29 | 39 | 64* | 89*
O=C(N/N=C/c1c[nH]c2ccccc12)c1[nH]c2ccc(Br)cc2c1-c1ccccc1 | -14 | 31 | 48 | 94* | 34
CC(C)CC#Cc1ccc2c(c1)O[C@H](CN(C)S(=O)(=O)c1ccc(F)cc1)[C@@H](C)CN([C@@H](C)CO)S2(=O)=O | · | · | 19 | 101* | ·
CC(=O)c1cccc(-c2ccnc3c2CC(C(=O)NCc2cccs2)O3)c1 (stereo unspecified) | -14 | -9 | 73* | ? | 15
C[C@@H]1CCCCO[C@H](CN(C)C(=O)Nc2ccc(C(F)(F)F)cc2)[C@H](C)CN([C@@H](C)CO)C(=O)c2cc(NS(=O)(=O)c3ccc(Cl)cc3)ccc2O1 | · | · | 0 | 89* | ·
C[C@@H]1CN([C@H](C)CO)C(=O)c2cc(NC(=O)CCC(F)(F)F)ccc2O[C@@H](C)CCCCO[C@@H]1CN(C)Cc1ccc(Cl)c(Cl)c1 | · | · | -6 | 81* | ·
COC(=O)C[C@H]1CC[C@H]2[C@@H](COc3ccc(NC(=O)Nc4cccc(C#N)c4)cc3C(=O)N2C)O1 | · | · | -2 | · | ·
Cc1ccc2c(c1)sc(=NC(=O)C1CC1)n2C | 7 | -208 | -82 | -130 | -22
Cc1csc(NC(=O)c2ccc(OCC3CCCO3)cc2)n1 (stereo unspecified) | -13 | -23 | 33 | -16 | -3
C[C@@H]1CN([C@H](C)CO)C(=O)c2cc(NC(=O)Nc3ccc(F)cc3)ccc2O[C@@H]1CN(C)Cc1ccc(-c2ccccc2)cc1 | · | · | 64* | · | ·
O=C(CCc1ccc(S(=O)(=O)NCc2ccccc2)cc1)NCc1cccnc1 | -7 | 7 | -3 | 127* | 10
CCOC(=O)c1c2c(n(-c3ccc(OC)cc3)c1C)C(=O)C(=O)c1ccccc1-2 | -91* | 83* | · | · | 82*
CO[C@@H]1CN(C)C(=O)c2ccc(NS(C)(=O)=O)cc2OC[C@H](C)N(CC2CC2)C[C@@H]1C | · | · | -2 | -11 | ·
Cc1ccc(NC(=O)C(C)OC(=O)CCNS(=O)(=O)c2ccc(C)cc2)cc1 (stereo unspecified) | 1 | 6 | 0 | 70* | -3
COCC(=O)N1CC2(CCN(C(=O)NC(C)C)CC2)c2c(n(C)c3cc(OC)ccc23)[C@H]1CO | · | · | 7 | · | ·
CCNC(=O)[C@H]1[C@H](CO)[C@H]2Cn3c(ccc(/C=C/c4ccccc4)c3=O)[C@@H]1N2C(=O)C1CCCC1 | · | · | -1 | 4 | ·
Cc1ccc(S(=O)(=O)N(C)C[C@H]2OCCCC[C@H](C)Oc3ccc(NC(=O)CCCN(C)C)cc3C(=O)N([C@H](C)CO)C[C@@H]2C)cc1 | · | · | -3 | 1 | ·
O=C(/C=C/Nc1ccccc1F)c1ccc(Br)cc1 | -10 | -127 | · | -120 | -18
O=C(C[C@@H]1CC[C@@H](NC(=O)C2CCC2)[C@@H](CO)O1)NCCCN1CCOCC1 | · | · | -2 | 6 | ·
COc1ccc(S(=O)(=O)Nc2ccc3c(c2)C(=O)N([C@@H](C)CO)C[C@@H](C)[C@@H](CN(C)S(=O)(=O)c2ccc(Cl)cc2)OCCCC[C@@H](C)O3)cc1 | · | · | 4 | 69* | ·
O=C(Nc1cc(F)ccc1F)N1CCCCN2[C@@H](CO)[C@@H](c3ccc(-c4ccccc4)cc3)[C@@H]2C1 | · | · | · | -1 | ·
SMILES | KKLEB tox | HIF-2a block | EWS-Fli block | PAX8 inh HTS | CF NFkB inh
C[C@H](CO)N1C[C@H](C)[C@@H](CN(C)Cc2ccc(C(=O)Nc3ccccc3N)cc2)Oc2c(NC(=O)c3nc4ccccc4s3)cccc2C1=O | · | · | -2 | · | ·
O=[N+]([O-])c1cccc(/C=N/Nc2nc(N3CCOCC3)nc(N3CCOCC3)n2)c1 | -1 | 13 | 3 | 2 | 2
O=C(c1ccc(F)cc1)C(CN1CCOCC1)c1ccccc1 (stereo unspecified) | -68* | 30 | 57* | · | 90*
N#C/C(=C\c1ccccc1[N+](=O)[O-])c1nc(C2CC2)cs1 | 0 | -150 | · | -39 | 0
O=C(C[C@H]1CC[C@@H]2[C@H](COC[C@@H](O)CN2Cc2ccc(F)cc2)O1)NCc1ccccc1Cl | · | · | 10 | 92* | ·
COc1ccc(CNc2nc3ccccc3n2CCN2CCCCC2)cc1 | -13 | 19 | 10 | -15 | 4
S=c1[nH]nc(-c2ccncc2)n1/N=C/C=C/c1ccccc1 | -8 | 17 | 2 | -51 | 24
CC(=O)Nc1nnc(CCS(=O)(=O)c2ccc(Cl)cc2)s1 | 12 | 6 | 2 | -9 | -10
Cc1ccc(S(=O)(=O)N(C)C[C@H]2Oc3ccc(NC(=O)Nc4ccc(C(F)(F)F)cc4)cc3CC(=O)N([C@H](C)CO)C[C@H]2C)cc1 | · | · | 6 | 63* | ·
OC[C@@H]1[C@@H](c2ccccc2)C2(CN(Cc3nccs3)C2)N1Cc1ccccc1 | · | · | 5 | · | ·
CCOC(=O)c1[nH]c2c(c1C)C(=O)CC(c1ccc(F)cc1)C2 (stereo unspecified) | -21 | -10 | 63* | 44 | 42
COc1cc(C=c2c3ccccc3n3c2cc(-c2ccccc2)[n+]3C)cc(OC)c1OC | -26 | -22 | 8 | 93* | 22
CO[C@@H]1CN(C)C(=O)c2ccc(NC(=O)C3CCCC3)cc2OC[C@@H](C)N(Cc2cccnc2)C[C@H]1C | · | · | 8 | 7 | ·
C[C@@H]1CCCCO[C@@H](CN(C)S(=O)(=O)c2ccc(Cl)cc2)[C@H](C)CN([C@H](C)CO)C(=O)c2cc(NS(=O)(=O)c3ccc(F)cc3)ccc2O1 | · | · | 8 | 81* | ·
CCN(C[C@H]1[C@H](c2ccccc2)[C@H](CO)N1C(C)=O)C(=O)c1ccccn1 | · | · | -5 | -10 | ·
O=C1N(c2ccccc2)C[C@@H]2C[C@@H](c3cccs3)N3CCC[C@@]123 | 13 | -3 | 2 | 75* | -3
O=C(CN(C1CCCCC1)S(=O)(=O)c1ccc(F)cc1)NCC1CCCO1 (stereo unspecified) | -95* | 22 | 20 | 45 | 91*
N=C1S/C(=C\c2cn[nH]c2-c2ccc(F)cc2)C(=O)N1c1ccccc1F | 13 | -222 | · | · | 50*
C[C@@H]1CN([C@@H](C)CO)C(=O)c2ccccc2-c2ccccc2CO[C@H]1CN(C)C(=O)Nc1ccc2c(c1)OCO2 | · | · | -14 | 0 | ·
C[C@H](CO)N1C[C@H](C)[C@H](CN(C)S(=O)(=O)c2ccc(F)cc2)Oc2c(NC(=O)NC3CCCCC3)cccc2C1=O | · | · | 15 | 62* | ·
Cc1c(NC(=O)C(C)OC(=O)c2c3c(nc4ccccc24)CCC3)c(=O)n(-c2ccccc2)n1C (stereo unspecified) | 15 | 13 | 8 | 73* | -16
O=C(C=P(c1ccccc1)(c1ccccc1)c1ccccc1)c1ccccc1-c1ccccc1C(=O)C=P(c1ccccc1)(c1ccccc1)c1ccccc1 | -79* | 95* | 50 | 114* | 91*
CCOc1c(OC(C)=O)ccc(/C=C/c2ccc3cccc(OC(C)=O)c3n2)c1[N+](=O)[O-] | 10 | -301 | -22 | · | 2
